Measurements from PubChem BioAssay (Tox21).
Inconclusive results are not listed. Entries that show only a call come without a potency. Active and inactive are the calls of the source. The call rests on the fitted dose curve; in most records, active means well fitted activation curve with a large enough effect in the signal ratio in the repeat runs (not every such curve was filed as active); inconclusive means weak or mixed curves, or effect the other way; inactive means flat fitted curve, though single readings scatter; the % refers to the signal ratio.
Potency means the concentration at half of the fitted maximal effect.

These molecules were tested against Bile acid receptor (Homo sapiens) (UniProt Q96RI1) (assay: qHTS assay to identify small molecule agonists of the farnesoid-X-receptor (FXR) signaling pathway (AID 743220)). Settings: HEK293T FXR-UAS-bla, beta-lactamase FRET ratio, 16 h; series mostly up to 62.6 µM.
Chain of Bile acid receptor (Homo sapiens) (Q96RI1 whole entry, looked up): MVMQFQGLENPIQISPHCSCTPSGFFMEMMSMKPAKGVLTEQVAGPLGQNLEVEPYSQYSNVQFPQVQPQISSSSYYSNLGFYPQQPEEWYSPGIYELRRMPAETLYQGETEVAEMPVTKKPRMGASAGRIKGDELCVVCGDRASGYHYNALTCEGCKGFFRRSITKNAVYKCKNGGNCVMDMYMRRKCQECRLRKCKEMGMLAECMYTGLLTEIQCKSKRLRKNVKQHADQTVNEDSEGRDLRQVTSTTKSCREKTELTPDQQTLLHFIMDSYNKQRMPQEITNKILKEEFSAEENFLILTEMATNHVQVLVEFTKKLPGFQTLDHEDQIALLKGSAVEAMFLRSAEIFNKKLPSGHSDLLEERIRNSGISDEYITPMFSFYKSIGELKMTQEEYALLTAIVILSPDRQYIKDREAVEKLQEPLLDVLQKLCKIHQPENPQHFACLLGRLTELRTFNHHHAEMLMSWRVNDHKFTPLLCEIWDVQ
Description: National Center for Advancing Translational Sciences [NCATS]
NIH Chemical Genomics Center [NCGC]
U.S. Environmental Protection Agency [EPA]
National Institutes of Environmental Health Sciences [NIEHS]
National Toxicology Program [NTP]
U.S. Food and Drug Administration [FDA]
The farnesoid-X-receptor (FXR), a nuclear hormone receptor, is highly expressed in liver, intestine, kidney and adrenal cortex. Natural ligands of FXR are the bile acids (Cholic acid, Chenodeoxy cholic acid etc). FXR is an important regulator of diverse metabolic pathways, including the bile acid homeostasis, lipid and glucose metabolisms. FXR regulates the expression of target genes by binding either as a monomer or as a heterodimer with the retinoid X receptor (RXR). Numerous studies have reported that FXR exerts protective function during cholestasis, diabetes, liver regeneration, and cancer. To identify compounds that activate FXR signaling, GeneBLAzer FXR-UAS-bla HEK 293T cell line (Invitrogen, Carlsbad, CA) containing a beta-lactamase reporter gene under the control of a UAS response element was used to screen the Tox21 10K compound library.
Tox21 Assay Protocol Summary:
FXR-bla cells were dispensed at 5000 cells/5uL/well in 1536-well black wall/clear bottom plates using a Multidrop Combi (Thermo Fisher Scientific, Waltham, MA) dispenser. After the assay plates were incubated at 37C and 5% CO2 for 5 h, 23 nL of compounds dissolved in DMSO, positive controls or DMSO only was transferred to the assay plate by a Pintool station (Kalypsys, San Diego, CA). The assay plates were incubated at 37C for 16 h. After 1 uL of LiveBLAzerTM B/G FRET substrate was added using a Bioraptr Flying Reagent Dispenser (FRD) workstation (Beckman Coulter, Indianapolis, IN), the plates were incubated at room temperature for 2 h, and fluorescence intensity was measured by an Envision plate reader (PerkinElmer, Shelton, CT).
For O=Cc1ccccc1, the Potency was “inactive”. With CCN(CC)CCN1C(=O)CN=C(c2ccccc2F)c2cc(Cl)ccc21 the Potency was “inactive”. For O=c1c2ccccc2c(=O)c2c1cc(Cl)c1[nH]c3c([nH]c12)c(Cl)cc1c(=O)c2ccccc2c(=O)c13, the Potency was “inactive”. In the case of Cc1cc2c3c(c1)C(c1ccccc1)=N[C@@H](NC(=O)c1ccncc1)C(=O)N3CC2, the Potency is reported as “inactive”. For COC(=O)c1cc(Oc2ccc(Cl)cc2Cl)ccc1[N+](=O)[O-], the Potency was “inactive”. With O=C(Cl)c1ccccc1F the Potency was “inactive”. With C=CCBr the Potency was “inactive”. With O=C(Nc1ccc(F)cc1F)c1cccnc1Oc1cccc(C(F)(F)F)c1 the Potency was “inactive”. For Cc1c([N+](=O)[O-])cc2c(c1[N+](=O)[O-])C(C)(C)CC2(C)C, the Potency was “inactive”. For N#Cc1ccc(N(CC(N)=O)CC(F)(F)F)cc1C(F)(F)F, the Potency was “inactive”. In the case of CC(Cc1ccc(O)cc1)NCC(O)c1cc(O)cc(O)c1 (stereo not given), the Potency is reported as “inactive”. With CCO/N=C(\CC)C1=C(O)CC(c2c(C)cc(C)cc2C)CC1=O (stereo not given) the Potency was “inactive”. In the case of Cc1cc(C2CC2)nc(Nc2ccccc2)n1, the Potency is reported as “inactive”. C=Cc1cccc(CCl)c1 was tested, and the Potency was “inactive”. ClCBr was tested, and the Potency was “inactive”. For COP(=O)(OC)O/C(=C\Cl)c1cc(Cl)c(Cl)cc1Cl, the Potency was “inactive”. For CC(C)=CC1C(C(=O)OC(C#N)c2cccc(Oc3ccccc3)c2)C1(C)C (stereo not given), the Potency was “inactive”. In the case of CSC1=N[C@@](C)(c2ccccc2)C(=O)N1Nc1ccccc1, the Potency is reported as “inactive”. ClC1(Cl)C2(Cl)C3(Cl)C4(Cl)C(Cl)(Cl)C5(Cl)C3(Cl)C1(Cl)C5(Cl)C24Cl (stereo not given) was tested, and the Potency was “inactive”. In the case of O=c1[nH]c(Cl)c(Cl)cc1Cl, the Potency is reported as “inactive”. With CCOC(=O)Cc1ccccc1 the Potency was “inactive”. In the case of CC(Cc1ccccc1)N(C)Cc1ccco1 (stereo not given), the Potency is reported as “inactive”. With O=C1C2(Cl)C3(Cl)C4(Cl)C(Cl)(Cl)C5(Cl)C3(Cl)C1(Cl)C5(Cl)C24Cl (stereo not given) the Potency was “inactive”. With CC(C)C(Br)C(=O)NC(N)=O (stereo not given) the Potency was “inactive”. In the case of CCC(C)c1cccc(C(C)CC)c1O (stereo not given), the Potency is reported as “inactive”. In the case of CCCCc1ccccc1, the Potency is reported as “inactive”. Cc1ccc(C)c2ccccc12 was tested, and the Potency was “inactive”. With CC1=C2C[C@H]3[C@@H](CC=C4C[C@@H](O)CC[C@@]43C)[C@@H]2CC[C@]12O[C@@H]1C[C@H](C)CN[C@H]1[C@H]2C the Potency was 10.7 µM (active). In the case of CC(C)(C)c1ccc(OP(=O)(Oc2ccccc2)Oc2ccccc2)cc1, the Potency is reported as “inactive”. With COC(=O)c1ccccc1S(=O)(=O)NC(=O)Nc1nc(C)nc(OC)n1 the Potency was “inactive”. In the case of CC[N+]1(CC)CCC(OC(=O)C(O)(c2ccccc2)c2ccccc2)C1 (stereo not given), the Potency is reported as “inactive”. CNC(=O)/C=C(\C)OP(=O)(OC)OC was tested, and the Potency was “inactive”. CNC(=O)CSP(=O)(OC)OC was tested, and the Potency was “inactive”. With CCOC(=O)CCN(SN(C)C(=O)Oc1cccc2c1OC(C)(C)C2)C(C)C the Potency was “inactive”. In the case of FC(F)C(F)(F)OCC(Cn1cncn1)c1ccc(Cl)cc1Cl (stereo not given), the Potency is reported as “inactive”. In the case of CNC(=O)O/N=C(\C)C(C)S(C)(=O)=O (stereo not given), the Potency is reported as “inactive”. For CC(C)[C@@H](Nc1ccc(C(F)(F)F)cc1Cl)C(=O)OC(C#N)c1cccc(Oc2ccccc2)c1 (stereo not given in full), the Potency was “inactive”. Oc1cc(Cl)c(Cl)c(Cl)c1Cl was tested, and the Potency was “inactive”. For [O]=[Cr][O][Cr]=[O], the Potency was “inactive”. Clc1ccc(C(c2ccc(Cl)cc2)C(Cl)Cl)cc1 was tested, and the Potency was “inactive”.
